Data: article PMC11062922 (Nature Chemical Biology, 2023)
Where two headings read alike, the source gives them in different places.

Assays:
Set-up in all cases: species or system human, MV4-11 + K-562 + COLO205 + SK-N-BE2 + OVCAR-8
BMP2K = details: read-out: apparent Kd, n = 1
ERN1 = details: read-out: apparent Kd, compound concentrations: 100 nM and 1000 nM (sheet 'Samples'), n = 1
ERN2 = details: read-out: apparent Kd, compound concentrations: 100 nM and 1000 nM (sheet 'Samples'), n = 1
MAP4K1 = details: read-out: apparent Kd, compound concentrations: 100 nM and 1000 nM (sheet 'Samples'), n = 1
TAOK2 = details: read-out: apparent Kd, n = 1
ICK = details: read-out: apparent Kd; compound concentrations: 100 nM and 1000 nM (sheet 'Samples'), CATDS: 0.109854156237019; n = 1
MARK4 = details: read-out: apparent Kd, compound concentrations: 100 nM and 1000 nM (sheet 'Samples'), n = 1
PRKAA1 = details: read-out: apparent Kd, compound concentrations: 100 nM and 1000 nM (sheet 'Samples'), n = 1
PRKAG2 = details: read-out: apparent Kd, compound concentrations: 100 nM and 1000 nM (sheet 'Samples'), n = 1
STK4 = details: read-out: apparent Kd, n = 1
STK26 = details: read-out: apparent Kd, n = 1
MTOR = details: read-out: apparent Kd, compound concentrations: 100 nM and 1000 nM (sheet 'Samples'), n = 1
PIK3C2A = details: read-out: apparent Kd, compound concentrations: 100 nM and 1000 nM (sheet 'Samples'), n = 1
MAP3K11 = details: read-out: apparent Kd, compound concentrations: 100 nM and 1000 nM (sheet 'Samples'), n = 1
PRKAA2 = details: read-out: apparent Kd; compound concentrations: 100 nM and 1000 nM (sheet 'Samples'), CATDS: 1.00285824398185E-2; n = 1
TEC = details: read-out: apparent Kd, compound concentrations: 100 nM and 1000 nM (sheet 'Samples'), n = 1
MAPK8 = details: read-out: apparent Kd, n = 1
CDC42 = details: read-out: apparent Kd; compound concentrations:100 nM and 1000 nM (sheet 'Samples'); n = 1
SLK = details: read-out: apparent Kd, n = 1
[1] = compound concentrations:100 nM and 1000 nM (sheet 'Samples')

## COc1cccc(-n2ncc3c(N/N=C/c4ccc(C(=O)NCCN(C)C)cc4)ncnc32)c1.Cl [GW784307A]
BMP2K; compound concentrations: 100 nM and 1000 nM (sheet 'Samples'), CATDS: 2.5475842805915101E-2
  potency estimated from few doses: 2050 nM

## CC(C)c1nc(-c2cccc(NS(=O)(=O)c3ccccc3)c2)c(-c2ccnc(Nc3ccc4c(c3)CN(C)CC4)n2)s1 [GSK1649598A]
ERN1; CATDS: 1.5593168360276599E-2
  potency estimated from few doses: 758 nM
ERN2; CATDS: 3.39417380215319E-2
  potency estimated from few doses: 124 nM
MAP4K1; CATDS: 1.9870950610889799E-2
  potency estimated from few doses: 381 nM
TAOK2; compound concentrations: 100 nM and 1000 nM (sheet 'Samples'), CATDS: 1.5717541572097499E-2
  potency estimated from few doses: 739 nM

## Cn1cc(C2=C(c3cn(CCCO)c4ccccc34)C(=O)NC2=O)c2ccccc21 [RO0317377-000]
ICK
  potency estimated from few doses: 1460 nM

## CN1C(=O)c2ccccc2N(C)c2nc(Nc3cnn(C4CCNCC4)c3)ncc21 [XMD-17-51]
BMP2K; compound concentrations: 100 nM and 1000 nM (sheet 'Samples'), CATDS: 1.6944830002157098E-2
  potency estimated from few doses: 771 nM
MARK4; CATDS: 2.0662278149912901E-2
  potency estimated from few doses: 412 nM
PRKAA1; CATDS: 1.61806798261299E-2
  potency estimated from few doses: 911 nM
PRKAG2; CATDS: 1.7077716006994301E-2
  potency estimated from few doses: 750 nM
TAOK2; compound concentrations: 100 nM and 1000 nM (sheet 'Samples'), CATDS: 5.5086775745804402E-2
  potency estimated from few doses: 42.4 nM

## CS(=O)(=O)Cc1ccc(Nc2nccc(-c3c(-c4cccc(NC(=O)C5CCCCC5)c4)nn4ncccc34)n2)cc1 [GSK350559A]
STK4; [1]
  potency estimated from few doses: 1770 nM

## Nc1nc(-c2ccc3c(N)n[nH]c3c2)cc(N2CCCCC2)n1 [GSK2228768A]
STK26; [1]
  potency estimated from few doses: 1330 nM

## CS(=O)(=O)CCNCc1ccc(-c2ccc3ncnc(Nc4ccc(OCc5cccc(F)c5)c(C(F)(F)F)c4)c3c2)o1 [GW576484X]
MARK4; CATDS: 5.9224998960535298E-2
  potency estimated from few doses: 1370 nM
MTOR; CATDS: 9.7740197678702595E-2
  potency estimated from few doses: 599 nM
PIK3C2A; CATDS: 5.2836581053762099E-2
  potency estimated from few doses: 1740 nM

## O=C1N=C(NCc2cccs2)SC1Cc1ccc2ncccc2c1 (stereo not shown) [RO4629078-000]
BMP2K; compound concentrations: 100 nM and 1000 nM (sheet 'Samples'), CATDS: 1.0249270291889601E-2
  potency estimated from few doses: 630 nM
MAP3K11; CATDS: 8.9937609356747009E-3
  potency estimated from few doses: 890 nM
MARK4; CATDS: 9.8317273929225003E-3
  potency estimated from few doses: 699 nM
MTOR; CATDS: 1.0012071697909601E-2
  potency estimated from few doses: 667 nM
PRKAA1; CATDS: 1.35837809267181E-2
  potency estimated from few doses: 343 nM
PRKAA2
  potency estimated from few doses: 665 nM
PRKAG2; CATDS: 1.6046460203227E-2
  potency estimated from few doses: 253 nM
TEC; CATDS: 8.6375652210939294E-3
  potency estimated from few doses: 1000 nM

## Cc1ccc(O)cc1Nc1ccnc2cc(-c3ccc(CN4CCCCC4)o3)ccc12 [GW557777X]
TEC; CATDS: 1.34758228974899E-2
  potency estimated from few doses: 1040 nM

## Cl.Cl.Cl.c1ccc(Oc2ccc(Nc3ccnc4cc(-c5ccc(CN6CCNCC6)o5)ccc34)cc2)nc1.c1ccc(Oc2ccc(Nc3ccnc4cc(-c5ccc(CN6CCNCC6)o5)ccc34)cc2)nc1 [GW567142A]
PIK3C2A; CATDS: 1.69384830257906E-2
  potency estimated from few doses: 2080 nM
TEC; CATDS: 1.92615538801734E-2
  potency estimated from few doses: 1300 nM

## CCN(CC)CCOc1ccc(Nc2ncc3cc(-c4c(Cl)cccc4Cl)c(=O)n(C)c3n2)cc1 [SB-601273]
TAOK2; [1]
  potency estimated from few doses: 1150 nM

## O=C1N=C(NCCc2cccc(F)c2)S/C1=C\c1ccc2ncccc2c1 [RO4508344-000]
ERN2; CATDS: 7.9069869208326996E-2
  potency estimated from few doses: 1660 nM

## CC(C)c1nc(-c2cccc(NS(=O)(=O)c3c(F)cccc3F)c2)c(-c2ccnc(Nc3ccc(N4CCOCC4)nc3)n2)s1.Cl [GSK1723980B]
ERN1; CATDS: 1.53606700454439E-2
  potency estimated from few doses: 1320 nM
MAP3K11; CATDS: 1.8312802074437001E-2
  potency estimated from few doses: 662 nM

## Fc1ccc(-c2c(-c3ccncc3)[nH]c3nccnc23)cc1 [RO1155697-000]
MAPK8; [1]
  potency estimated from few doses: 1790 nM

## CN1CCN(Cc2ccc(NC(=O)Nc3ccc(N(C)c4ccnc(Nc5ccc(CS(C)(=O)=O)cc5)n4)cc3)cc2)CC1.Cl [GW827654A]
MAP4K1; CATDS: 4.9471634979456398E-2
  potency estimated from few doses: 557 nM

## O=S(=O)(CCOCc1ccc(-c2ccc3ncnc(Nc4ccc(OCc5cccc(F)c5)c(Cl)c4)c3c2)o1)c1ccccc1 [GW615311X]
MAPK8; compound concentrations: 100 nM and 1000 nM (sheet 'Samples'), CATDS: 2.6376171995156399E-2
  potency estimated from few doses: 1540 nM
MTOR; CATDS: 4.7570184263153799E-2
  potency estimated from few doses: 527 nM
PIK3C2A; CATDS: 2.34385173398927E-2
  potency estimated from few doses: 2050 nM
STK26; compound concentrations: 100 nM and 1000 nM (sheet 'Samples'), CATDS: 2.23099896492461E-2
  potency estimated from few doses: 2340 nM

## COc1cc2ncn(-c3cc(OCc4cccs4)c(C(N)=O)s3)c2cc1OC [GSK312948A]
BMP2K; [1]
  potency estimated from few doses: 1430 nM
CDC42
  potency estimated from few doses: 1550 nM
SLK; [1]
  potency estimated from few doses: 262 nM

## CN1CCc2ccc(Nc3nccc(-c4c(-c5cccc(NC(=O)c6c(F)cccc6F)c5)nc5ccccn45)n3)cc2C1.Cl [GSK1010829B]
STK4; compound concentrations: 100 nM and 1000 nM (sheet 'Samples'), CATDS: 3.6315985659661598E-2
  potency estimated from few doses: 1170 nM
TAOK2; compound concentrations: 100 nM and 1000 nM (sheet 'Samples'), CATDS: 3.64108611477112E-2
  potency estimated from few doses: 1170 nM

## CNC(=O)c1ccccc1Nc1nc(Nc2cccc(CS(C)(=O)=O)c2)ncc1C.O=CO [GSK1520489A]
MAP4K1; CATDS: 1.32778170160273E-2
  potency estimated from few doses: 423 nM
MAPK8; compound concentrations: 100 nM and 1000 nM (sheet 'Samples'), CATDS: 1.2501380881005299E-2
  potency estimated from few doses: 517 nM
SLK; compound concentrations: 100 nM and 1000 nM (sheet 'Samples'), CATDS: 2.2249249802163501E-2
  potency estimated from few doses: 107 nM
TEC; CATDS: 7.2078436601234794E-2
  potency estimated from few doses: 13.5 nM
